# ChEMBL document CHEMBL2218924, “A broad activity screen in support of a chemogenomic map for kinase signalling research and drug discovery” (Biochem J, 2013)
# Assays:
# [1] = target: Tyrosine-protein kinase Lyn (Homo sapiens) (UniProt P07948); settings: at 1 µM
# [2] = target: Tyrosine-protein kinase Lyn (Homo sapiens) (UniProt P07948); settings: at 10 µM
# [3] = target: Mitogen-activated protein kinase 3 (Homo sapiens) (UniProt P27361); settings: at 1 µM
# [4] = target: Mitogen-activated protein kinase 3 (Homo sapiens) (UniProt P27361); settings: at 10 µM
# [5] = target: MAP kinase-activated protein kinase 2 (Homo sapiens) (UniProt P49137); settings: at 1 µM
# [6] = target: MAP kinase-activated protein kinase 2 (Homo sapiens) (UniProt P49137); settings: at 10 µM
# [7] = target: Serine/threonine-protein kinase MARK1 (Homo sapiens) (UniProt Q9P0L2); settings: at 1 µM
# [8] = target: Serine/threonine-protein kinase MARK1 (Homo sapiens) (UniProt Q9P0L2); settings: at 10 µM
# [9] = target: Dual specificity mitogen-activated protein kinase kinase 1 (Homo sapiens) (UniProt Q02750); settings: at 1 µM
# [10] = target: Dual specificity mitogen-activated protein kinase kinase 1 (Homo sapiens) (UniProt Q02750); settings: at 10 µM
# [11] = target: Maternal embryonic leucine zipper kinase (Homo sapiens) (UniProt Q14680); settings: at 1 µM
# [12] = target: Maternal embryonic leucine zipper kinase (Homo sapiens) (UniProt Q14680); settings: at 10 µM
# [13] = target: Misshapen-like kinase 1 (Homo sapiens) (UniProt Q8N4C8); settings: at 1 µM
# [14] = target: Misshapen-like kinase 1 (Homo sapiens) (UniProt Q8N4C8); settings: at 10 µM
# [15] = target: Mitogen-activated protein kinase 1 (Homo sapiens) (UniProt P28482); settings: at 1 µM
# [16] = target: Mitogen-activated protein kinase 1 (Homo sapiens) (UniProt P28482); settings: at 10 µM
# [17] = target: MAP kinase-activated protein kinase 3 (Homo sapiens) (UniProt Q16644); settings: at 10 µM
# [18] = target: Tyrosine-protein kinase Lck (Homo sapiens) (UniProt P06239); settings: at 1 µM
# [19] = target: Tyrosine-protein kinase Lck (Homo sapiens) (UniProt P06239); settings: at 10 µM
# [20] = target: Tyrosine-protein kinase Lck (Homo sapiens) (UniProt P06239); settings: at 10 µM; remark: listed apart in the source
# Sequence of Serine/threonine-protein kinase MARK1 (Homo sapiens) (Q9P0L2 whole entry, looked up): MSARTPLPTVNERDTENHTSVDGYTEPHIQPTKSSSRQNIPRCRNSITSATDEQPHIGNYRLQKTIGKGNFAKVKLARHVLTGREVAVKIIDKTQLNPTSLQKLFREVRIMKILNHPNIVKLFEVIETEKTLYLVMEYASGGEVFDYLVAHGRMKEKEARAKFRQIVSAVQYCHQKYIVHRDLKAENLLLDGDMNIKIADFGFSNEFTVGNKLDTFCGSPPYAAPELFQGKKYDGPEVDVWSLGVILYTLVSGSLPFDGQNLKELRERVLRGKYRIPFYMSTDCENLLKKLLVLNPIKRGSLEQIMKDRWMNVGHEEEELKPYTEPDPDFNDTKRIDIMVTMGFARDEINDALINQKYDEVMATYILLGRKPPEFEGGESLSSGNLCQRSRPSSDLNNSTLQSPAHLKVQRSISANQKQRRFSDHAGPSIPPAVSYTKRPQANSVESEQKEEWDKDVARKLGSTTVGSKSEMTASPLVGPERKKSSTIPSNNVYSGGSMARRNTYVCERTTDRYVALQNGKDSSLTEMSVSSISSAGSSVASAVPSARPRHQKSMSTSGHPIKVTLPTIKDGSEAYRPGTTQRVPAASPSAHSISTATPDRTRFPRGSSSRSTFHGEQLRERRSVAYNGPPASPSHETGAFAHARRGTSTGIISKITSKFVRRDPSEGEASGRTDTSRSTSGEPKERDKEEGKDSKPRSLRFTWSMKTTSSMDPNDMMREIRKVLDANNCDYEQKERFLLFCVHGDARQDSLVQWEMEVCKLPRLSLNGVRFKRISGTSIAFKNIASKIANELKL
# Sequence of Misshapen-like kinase 1 (Homo sapiens) (Q8N4C8 whole entry, looked up): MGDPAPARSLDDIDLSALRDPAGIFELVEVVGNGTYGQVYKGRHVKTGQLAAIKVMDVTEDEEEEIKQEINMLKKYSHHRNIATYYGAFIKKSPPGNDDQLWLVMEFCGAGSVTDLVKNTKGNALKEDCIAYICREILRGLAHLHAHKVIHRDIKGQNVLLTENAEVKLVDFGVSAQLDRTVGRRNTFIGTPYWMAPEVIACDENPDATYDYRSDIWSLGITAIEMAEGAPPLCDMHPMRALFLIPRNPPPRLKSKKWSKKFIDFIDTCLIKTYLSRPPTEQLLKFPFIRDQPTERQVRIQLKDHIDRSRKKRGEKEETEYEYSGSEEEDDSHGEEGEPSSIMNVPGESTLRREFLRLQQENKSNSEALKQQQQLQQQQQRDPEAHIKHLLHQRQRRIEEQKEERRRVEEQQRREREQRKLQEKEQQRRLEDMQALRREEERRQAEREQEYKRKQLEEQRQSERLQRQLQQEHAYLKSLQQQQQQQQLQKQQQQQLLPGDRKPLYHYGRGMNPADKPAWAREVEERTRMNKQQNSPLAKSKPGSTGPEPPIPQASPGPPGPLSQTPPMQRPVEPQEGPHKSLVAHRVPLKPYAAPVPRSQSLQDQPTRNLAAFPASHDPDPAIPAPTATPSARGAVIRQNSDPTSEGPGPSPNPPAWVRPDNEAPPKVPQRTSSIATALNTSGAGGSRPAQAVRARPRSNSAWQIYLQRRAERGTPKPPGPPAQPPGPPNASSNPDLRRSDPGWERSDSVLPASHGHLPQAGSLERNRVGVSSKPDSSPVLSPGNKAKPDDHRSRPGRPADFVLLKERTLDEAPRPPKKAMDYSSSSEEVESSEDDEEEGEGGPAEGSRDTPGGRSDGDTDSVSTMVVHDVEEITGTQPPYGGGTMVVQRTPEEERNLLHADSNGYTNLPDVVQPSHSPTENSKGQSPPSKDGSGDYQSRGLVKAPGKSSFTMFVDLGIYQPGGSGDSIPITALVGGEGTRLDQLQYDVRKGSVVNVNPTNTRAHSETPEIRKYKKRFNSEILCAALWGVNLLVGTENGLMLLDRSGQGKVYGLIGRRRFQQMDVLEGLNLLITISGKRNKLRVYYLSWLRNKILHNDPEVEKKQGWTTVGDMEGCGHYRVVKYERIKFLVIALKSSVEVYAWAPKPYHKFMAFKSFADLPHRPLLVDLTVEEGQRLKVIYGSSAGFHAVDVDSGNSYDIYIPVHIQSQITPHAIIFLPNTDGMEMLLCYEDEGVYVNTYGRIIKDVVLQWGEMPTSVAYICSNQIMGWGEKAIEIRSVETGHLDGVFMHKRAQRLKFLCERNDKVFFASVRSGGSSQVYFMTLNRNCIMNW
# Sequence of Dual specificity mitogen-activated protein kinase kinase 1 (Homo sapiens) (Q02750 whole entry): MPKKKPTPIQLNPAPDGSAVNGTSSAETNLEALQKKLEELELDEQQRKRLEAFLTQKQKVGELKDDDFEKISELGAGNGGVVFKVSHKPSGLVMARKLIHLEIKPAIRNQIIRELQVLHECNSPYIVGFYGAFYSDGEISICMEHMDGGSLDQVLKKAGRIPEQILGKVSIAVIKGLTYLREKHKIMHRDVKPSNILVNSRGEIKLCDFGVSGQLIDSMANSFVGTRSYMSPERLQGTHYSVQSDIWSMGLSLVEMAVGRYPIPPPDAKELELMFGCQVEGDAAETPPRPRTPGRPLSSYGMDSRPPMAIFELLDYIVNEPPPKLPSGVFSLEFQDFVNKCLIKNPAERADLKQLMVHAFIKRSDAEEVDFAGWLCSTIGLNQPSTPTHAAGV
# Sequence of MAP kinase-activated protein kinase 3 (Homo sapiens) (Q16644 whole entry, looked up): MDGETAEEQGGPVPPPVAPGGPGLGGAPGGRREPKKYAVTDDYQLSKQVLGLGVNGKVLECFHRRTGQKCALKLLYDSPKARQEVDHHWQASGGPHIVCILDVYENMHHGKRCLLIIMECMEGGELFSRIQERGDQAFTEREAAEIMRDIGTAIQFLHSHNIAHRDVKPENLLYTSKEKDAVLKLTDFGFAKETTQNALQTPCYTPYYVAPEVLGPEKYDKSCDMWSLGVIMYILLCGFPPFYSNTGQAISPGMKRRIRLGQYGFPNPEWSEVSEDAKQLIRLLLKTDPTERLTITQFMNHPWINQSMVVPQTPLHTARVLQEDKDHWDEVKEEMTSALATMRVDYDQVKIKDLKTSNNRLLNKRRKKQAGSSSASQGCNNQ
# Sequence of Maternal embryonic leucine zipper kinase (Homo sapiens) (Q14680 whole entry, looked up): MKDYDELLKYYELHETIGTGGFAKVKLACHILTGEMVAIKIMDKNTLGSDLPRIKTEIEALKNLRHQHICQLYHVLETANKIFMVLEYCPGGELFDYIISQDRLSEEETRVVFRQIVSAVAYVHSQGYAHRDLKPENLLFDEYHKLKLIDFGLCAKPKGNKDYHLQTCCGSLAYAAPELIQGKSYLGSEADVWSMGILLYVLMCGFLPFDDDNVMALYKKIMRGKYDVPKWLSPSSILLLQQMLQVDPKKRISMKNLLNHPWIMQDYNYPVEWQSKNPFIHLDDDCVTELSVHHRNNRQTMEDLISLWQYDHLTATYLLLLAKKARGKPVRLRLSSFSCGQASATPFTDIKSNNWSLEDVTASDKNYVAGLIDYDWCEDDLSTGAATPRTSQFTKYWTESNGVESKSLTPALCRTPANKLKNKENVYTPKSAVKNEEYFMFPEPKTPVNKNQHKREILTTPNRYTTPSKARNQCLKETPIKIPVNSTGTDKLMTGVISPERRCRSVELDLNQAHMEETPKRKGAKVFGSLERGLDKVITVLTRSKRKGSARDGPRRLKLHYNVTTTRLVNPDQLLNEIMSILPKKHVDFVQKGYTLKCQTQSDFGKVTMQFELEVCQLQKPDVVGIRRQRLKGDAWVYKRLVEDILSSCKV
# Sequence of Mitogen-activated protein kinase 1 (Homo sapiens) (P28482 whole entry): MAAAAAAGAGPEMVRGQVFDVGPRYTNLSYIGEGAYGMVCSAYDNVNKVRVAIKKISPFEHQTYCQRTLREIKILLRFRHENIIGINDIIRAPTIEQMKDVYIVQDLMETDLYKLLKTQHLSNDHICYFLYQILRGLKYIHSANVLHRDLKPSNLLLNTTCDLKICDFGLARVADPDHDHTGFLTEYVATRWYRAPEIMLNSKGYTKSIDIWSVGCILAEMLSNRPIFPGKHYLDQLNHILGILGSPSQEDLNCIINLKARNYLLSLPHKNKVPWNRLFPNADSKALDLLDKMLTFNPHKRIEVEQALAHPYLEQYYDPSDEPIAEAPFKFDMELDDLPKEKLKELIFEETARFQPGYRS
# Sequence of MAP kinase-activated protein kinase 2 (Homo sapiens) (P49137 whole entry, looked up): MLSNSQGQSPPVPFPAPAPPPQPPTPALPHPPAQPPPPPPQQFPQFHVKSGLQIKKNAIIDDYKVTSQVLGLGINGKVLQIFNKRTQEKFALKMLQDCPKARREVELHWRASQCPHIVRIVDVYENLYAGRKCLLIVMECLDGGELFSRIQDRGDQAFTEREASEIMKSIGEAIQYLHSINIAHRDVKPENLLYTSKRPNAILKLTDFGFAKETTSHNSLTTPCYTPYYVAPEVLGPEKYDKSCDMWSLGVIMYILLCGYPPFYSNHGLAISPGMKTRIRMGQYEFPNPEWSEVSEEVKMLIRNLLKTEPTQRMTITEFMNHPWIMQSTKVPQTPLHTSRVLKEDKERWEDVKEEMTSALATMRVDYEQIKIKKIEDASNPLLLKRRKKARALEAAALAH
# Sequence of Mitogen-activated protein kinase 3 (Homo sapiens) (P27361 whole entry): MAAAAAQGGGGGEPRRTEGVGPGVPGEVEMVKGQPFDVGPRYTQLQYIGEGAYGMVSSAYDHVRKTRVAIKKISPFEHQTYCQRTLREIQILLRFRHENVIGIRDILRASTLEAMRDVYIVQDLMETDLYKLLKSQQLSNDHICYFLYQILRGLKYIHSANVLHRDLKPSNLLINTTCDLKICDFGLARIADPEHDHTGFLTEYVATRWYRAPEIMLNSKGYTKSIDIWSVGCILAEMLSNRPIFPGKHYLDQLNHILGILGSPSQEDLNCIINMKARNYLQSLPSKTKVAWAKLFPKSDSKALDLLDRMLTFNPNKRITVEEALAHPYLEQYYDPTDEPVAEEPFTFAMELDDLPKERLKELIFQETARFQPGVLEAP
Structure (SMILES),residual activity [1] [%],residual activity [2] [%],residual activity [3] [%],residual activity [4] [%],residual activity [5] [%],residual activity [6] [%],residual activity [7] [%],residual activity [8] [%],residual activity [9] [%],residual activity [10] [%],residual activity [11] [%],residual activity [12] [%],residual activity [13] [%],residual activity [14] [%],residual activity [15] [%],residual activity [16] [%],residual activity [17] [%],residual activity [18] [%],residual activity [19] [%],residual activity [20] [%]
CC(C)(C)c1nc2c3ccc(F)cc3c3c(=O)[nH]ccc3c2[nH]1,65,20,47,64,79,62,29,14,66,20,2,2,81,78,–,–,–,–,–,–
COc1ccc(Cl)cc1NC(=O)Nc1cc(C)nc2ccccc12,89,87,–,–,80,–,86,77,75,86,88,89,–,–,–,–,–,–,–,–
NC(=O)Nc1sc(-c2ccc(F)cc2)cc1C(N)=O,16,1,80,–,92,83,57,17,44,34,72,24,81,47,108,67,86,–,–,–
O=S(=O)(c1cccc2cnccc12)N1CCCNCC1,83,–,–,–,–,–,–,–,–,–,75,16,–,–,–,80,–,–,–,–
Oc1cccc(-c2nc(N3CCOCC3)c3oc4ncccc4c3n2)c1,99,57,83,87,81,–,–,–,–,–,74,88,–,–,122,119,–,–,–,–
COc1cc2c(cc1OC)-c1n[nH]c(Nc3cccc(F)c3)c1C2,6,6,–,76,75,–,73,48,108,–,47,11,74,42,103,103,99,–,–,–
O=C1Cc2c([nH]c3ccc([N+](=O)[O-])cc23)-c2ccccc2N1,6,5,–,–,69,50,34,28,103,129,81,64,60,36,109,–,53,76,45,–
NC(=O)c1cccc(-c2cc(Nc3ccc(OC(F)(F)F)cc3)ncn2)c1,97,82,–,–,–,–,–,–,–,–,74,75,–,–,–,–,–,92,91,–
COc1ccc(COc2ccc(Cc3cnc(N)nc3N)cc2OC)cc1,–,–,100,76,–,–,–,71,–,–,–,–,–,–,–,–,–,–,–,77
CN(C)S(=O)(=O)c1ccc2c(c1)/C(=C/c1cc3c([nH]1)CCCC3)C(=O)N2,3,0,–,88,81,92,24,17,–,83,–,95,124,97,–,–,92,–,–,–
